# ± gives the standard deviation of the averaged measurements.
# Tests used:
# Assay in all cases: promoter activity interaction Z-score (Lux/OD deviation from empty-vector control); higher = stronger promoter induction by the compound
# [1] = tested on: E. coli BW25113 acrABp lux reporter
# Outline: (§1)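 Wild-type E. coli BW25113 and three single-gene deletion strains, each carrying a low-copy luxCDABE promoter reporter, were grown at 37°C in 40 µl LB Lennox per well of a 384-well plate. Every compound was applied at four 1:2 dilutions in biological duplicates, and OD600 and luminescence were read every 30 min for 12 h. Integration covered 0–8 h for wild type and 1–9 h for deletion strains, and wells under 10% of the median growth value were removed. Scores are Z-transformed residuals of growth-normalised luminescence fitted against a control.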
# [2] = tested on: E. coli BW25113 marRABp lux reporter
# Outline: as §1
# [3] = tested on: E. coli BW25113 micFp lux reporter
# Outline: as §1
# [4] = tested on: E. coli BW25113 ompFp lux reporter
# Outline: as §1
# [5] = tested on: E. coli BW25113 robp lux reporter
# Outline: as §1
# [6] = tested on: E. coli BW25113 soxSp lux reporter
# Outline: as §1
# [7] = tested on: E. coli BW25113 tolCp lux reporter
# Outline: as §1
# [8] = 32.1 µg/ml, genetic background: wild type
# [9] = 32.1 µg/ml, genetic background: ΔmarA
# [10] = 32.1 µg/ml, genetic background: Δrob
# [11] = 32.1 µg/ml, genetic background: ΔsoxS
# [12] = 64.2 µg/ml, genetic background: wild type
# [13] = 64.2 µg/ml, genetic background: ΔmarA
# [14] = 64.2 µg/ml, genetic background: Δrob
# [15] = 64.2 µg/ml, genetic background: ΔsoxS
# [16] = 128.4 µg/ml, genetic background: wild type
# [17] = 128.4 µg/ml, genetic background: ΔmarA
# [18] = 128.4 µg/ml, genetic background: Δrob
# [19] = 128.4 µg/ml, genetic background: ΔsoxS
# [20] = 256.8 µg/ml, genetic background: wild type
# [21] = 256.8 µg/ml, genetic background: ΔmarA
# [22] = 256.8 µg/ml, genetic background: Δrob
# [23] = 256.8 µg/ml, genetic background: ΔsoxS
compound,measurement,setting,value
CN(C)C(=O)C(CCN1CCC(O)(c2ccc(Cl)cc2)CC1)(c1ccccc1)c1ccccc1 [Loperamide],promoter activity interaction Z-score,[1]; [8],0.0421 ± 0.17
same,promoter activity interaction Z-score,[1]; [9],0.36 ± 0.083
same,promoter activity interaction Z-score,[1]; [10],-0.0142 ± 0.12
same,promoter activity interaction Z-score,[1]; [11],0.372 ± 0.34
same,promoter activity interaction Z-score,[1]; [12],-0.16 ± 0.23
same,promoter activity interaction Z-score,[1]; [13],0.126 ± 1.6
same,promoter activity interaction Z-score,[1]; [14],-0.00894 ± 0.11
same,promoter activity interaction Z-score,[1]; [15],0.114 ± 0.11
same,promoter activity interaction Z-score,[1]; [16],-0.237 ± 0.23
same,promoter activity interaction Z-score,[1]; [17],0.287 ± 0.52
same,promoter activity interaction Z-score,[1]; [18],-0.146 ± 0.17
same,promoter activity interaction Z-score,[1]; [19],0.111 ± 0.11
same,promoter activity interaction Z-score,[1]; [20],0.213 ± 0.0047
same,promoter activity interaction Z-score,[1]; [21],-1.07 ± 0.54
same,promoter activity interaction Z-score,[1]; [22],0.0923 ± 0.42
same,promoter activity interaction Z-score,[1]; [23],-0.358 ± 0.52
same,promoter activity interaction Z-score,[2]; [8],-0.202 ± 0.03
same,promoter activity interaction Z-score,[2]; [9],-0.0422 ± 0.33
same,promoter activity interaction Z-score,[2]; [10],-0.0553 ± 0.2
same,promoter activity interaction Z-score,[2]; [11],-0.22 ± 0.2
same,promoter activity interaction Z-score,[2]; [12],-0.233 ± 0.17
same,promoter activity interaction Z-score,[2]; [13],0.346 ± 0.1
same,promoter activity interaction Z-score,[2]; [14],-0.132 ± 0.024
same,promoter activity interaction Z-score,[2]; [15],-0.171 ± 0.18
same,promoter activity interaction Z-score,[2]; [16],-0.314 ± 0.22
same,promoter activity interaction Z-score,[2]; [17],0.0947 ± 0.21
same,promoter activity interaction Z-score,[2]; [18],-0.192 ± 0.036
same,promoter activity interaction Z-score,[2]; [19],-0.213 ± 0.17
same,promoter activity interaction Z-score,[2]; [20],-0.0275 ± 0.19
same,promoter activity interaction Z-score,[2]; [21],0.711 ± 0.64
same,promoter activity interaction Z-score,[2]; [22],-0.0389 ± 0.11
same,promoter activity interaction Z-score,[2]; [23],-0.046 ± 0.47
same,promoter activity interaction Z-score,[3]; [8],0.145 ± 0.076
same,promoter activity interaction Z-score,[3]; [9],0.0394 ± 0.035
same,promoter activity interaction Z-score,[3]; [10],0.0787 ± 0.17
same,promoter activity interaction Z-score,[3]; [11],-0.0846 ± 0.15
same,promoter activity interaction Z-score,[3]; [12],0.186 ± 0.1
same,promoter activity interaction Z-score,[3]; [13],0.0703 ± 0.0014
same,promoter activity interaction Z-score,[3]; [14],0.0931 ± 0.092
same,promoter activity interaction Z-score,[3]; [15],-0.0463 ± 0.045
same,promoter activity interaction Z-score,[3]; [16],0.0787 ± 0.19
same,promoter activity interaction Z-score,[3]; [17],0.0574 ± 0.025
same,promoter activity interaction Z-score,[3]; [18],0.0936 ± 0.24
same,promoter activity interaction Z-score,[3]; [19],-0.14 ± 0.12
same,promoter activity interaction Z-score,[3]; [20],-0.186 ± 0.52
same,promoter activity interaction Z-score,[3]; [21],-0.0712 ± 0.25
same,promoter activity interaction Z-score,[3]; [22],-0.12 ± 0.022
same,promoter activity interaction Z-score,[3]; [23],-0.469 ± 0.21
same,promoter activity interaction Z-score,[4]; [8],-0.00512 ± 0.32
same,promoter activity interaction Z-score,[4]; [9],0.262 ± 0.052
same,promoter activity interaction Z-score,[4]; [10],0.0272 ± 0.031
same,promoter activity interaction Z-score,[4]; [11],-0.21 ± 0.06
same,promoter activity interaction Z-score,[4]; [12],0.0346 ± 0.0034
same,promoter activity interaction Z-score,[4]; [13],-0.0766 ± 0.0049
same,promoter activity interaction Z-score,[4]; [14],-0.471 ± 0.21
same,promoter activity interaction Z-score,[4]; [15],-0.28 ± 0.26
same,promoter activity interaction Z-score,[4]; [16],-0.593 ± 0.28
same,promoter activity interaction Z-score,[4]; [17],-0.537 ± 0.65
same,promoter activity interaction Z-score,[4]; [18],-1.29 ± 0.17
same,promoter activity interaction Z-score,[4]; [19],-1.21 ± 0.3
same,promoter activity interaction Z-score,[4]; [20],0.202 ± 0.2
same,promoter activity interaction Z-score,[4]; [21],0.819 ± 0.3
same,promoter activity interaction Z-score,[4]; [22],-0.591 ± 0.47
same,promoter activity interaction Z-score,[4]; [23],0.54 ± 0.76
same,promoter activity interaction Z-score,[5]; [8],-0.195 ± 0.23
same,promoter activity interaction Z-score,[5]; [9],-0.672 ± 0.52
same,promoter activity interaction Z-score,[5]; [10],0.735 ± 0.061
same,promoter activity interaction Z-score,[5]; [11],0.0686 ± 0.097
same,promoter activity interaction Z-score,[5]; [12],0.0117 ± 0.077
same,promoter activity interaction Z-score,[5]; [13],-0.171 ± 0.68
same,promoter activity interaction Z-score,[5]; [14],0.22 ± 0.015
same,promoter activity interaction Z-score,[5]; [15],0.000621 ± 0.037
same,promoter activity interaction Z-score,[5]; [16],-0.524 ± 0.45
same,promoter activity interaction Z-score,[5]; [17],-0.323 ± 0.55
same,promoter activity interaction Z-score,[5]; [18],-0.996 ± 0.2
same,promoter activity interaction Z-score,[5]; [19],-0.571 ± 0.73
same,promoter activity interaction Z-score,[5]; [20],-1.15 ± 0.5
same,promoter activity interaction Z-score,[5]; [21],-0.901 ± 1.4
same,promoter activity interaction Z-score,[5]; [22],-2.1 ± 0.29
same,promoter activity interaction Z-score,[5]; [23],-1.78 ± 0.21
same,promoter activity interaction Z-score,[6]; [8],0.154 ± 0.15
same,promoter activity interaction Z-score,[6]; [9],-0.043 ± 0.059
same,promoter activity interaction Z-score,[6]; [10],0.355 ± 0.12
same,promoter activity interaction Z-score,[6]; [11],0.325 ± 0.045
same,promoter activity interaction Z-score,[6]; [12],-0.0625 ± 0.16
same,promoter activity interaction Z-score,[6]; [13],-0.0378 ± 0.015
same,promoter activity interaction Z-score,[6]; [14],0.149 ± 0.035
same,promoter activity interaction Z-score,[6]; [15],-0.0736 ± 0.2
same,promoter activity interaction Z-score,[6]; [16],0.0173 ± 0.089
same,promoter activity interaction Z-score,[6]; [17],0.196 ± 0.047
same,promoter activity interaction Z-score,[6]; [18],-0.0928 ± 0.32
same,promoter activity interaction Z-score,[6]; [19],-0.2 ± 0.021
same,promoter activity interaction Z-score,[6]; [20],-0.236 ± 0.14
same,promoter activity interaction Z-score,[6]; [21],-0.217 ± 0.25
same,promoter activity interaction Z-score,[6]; [22],-0.0806 ± 0.13
same,promoter activity interaction Z-score,[6]; [23],-0.169 ± 0.064
same,promoter activity interaction Z-score,[7]; [8],-0.194 ± 0.29
same,promoter activity interaction Z-score,[7]; [9],-0.0191 ± 0.39
same,promoter activity interaction Z-score,[7]; [10],-0.0299 ± 0.8
same,promoter activity interaction Z-score,[7]; [11],-0.292 ± 0.62
same,promoter activity interaction Z-score,[7]; [12],0.0244 ± 0.6
same,promoter activity interaction Z-score,[7]; [13],0.821 ± 0.86
same,promoter activity interaction Z-score,[7]; [14],-0.356 ± 0.33
same,promoter activity interaction Z-score,[7]; [15],0.551 ± 0.73
same,promoter activity interaction Z-score,[7]; [16],-0.426 ± 0.95
same,promoter activity interaction Z-score,[7]; [17],-0.198 ± 0.95
same,promoter activity interaction Z-score,[7]; [18],-0.855 ± 0.25
same,promoter activity interaction Z-score,[7]; [19],-0.596 ± 0.53
same,promoter activity interaction Z-score,[7]; [20],0.39 ± 0.18
same,promoter activity interaction Z-score,[7]; [21],0.271 ± 1.2
same,promoter activity interaction Z-score,[7]; [22],0.764 ± 1
same,promoter activity interaction Z-score,[7]; [23],0.351 ± 0.69
